Common to all, as to assay: NCI-60 one-dose screen, 48 h (100 = growth as untreated, 0 = no growth, -100 = all killed)
Holding throughout (details): 10 µM unless noted

The test system of experiment [1] is RPMI-8226 leukemia.
The subject of experiment [2] is OVCAR-8 ovarian.
Experiment [3] deals with OVCAR-5 ovarian.
For experiment [4], the system named is OVCAR-4 ovarian.
Experiment [5] deals with SK-OV-3 ovarian.
In experiment [6] the test system is IGROV1 ovarian.
Experiment [7] relates to OVCAR-3 ovarian.
In experiment [8] the test system is HS 578T breast.
For experiment [9], the system named is NCI/ADR-RES ovarian.
Experiment [10] has as its system T-47D breast.
Experiment [11] deals with MDA-MB-435 melanoma.
For experiment [12], the system named is SW-620 colon.
Experiment [13] concerns MCF7 breast.
Experiment [14] deals with HCT-116 colon.
Experiment [15] deals with HCC-2998 colon.
In experiment [16] the test system is KM12 colon.
For experiment [17], the system named is BT-549 breast.

Molecules are shown by their SMILES. Compounds without any hit were thinned out: in the full panel of roughly 83,000, 20% have a hit.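 Plates (96-well) were seeded with cells, treated with compound at one concentration, and incubated for 48 hours before percent growth was determined.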 A number with no mark means an inactive call. Activity calls are given as the source filed them. How the source made its calls: active means growth percent below 10; inactive means the rest.

Consider `Cc1nc2nc(N)nc(N)c2nc1C`, for which the growth is 100% in [1]; 96.2% in experiment [2]; 93.6% in [3]; 96.4% in [4]; 103% in [5]; 108% in experiment [6]. Besides, the growth in experiment [7] is 98%; in experiment [8], 99.6%; in experiment [9], 102%; in experiment [10], 91.2%; in experiment [11], 99.5%; in experiment [12] it was 100%. Besides, the growth is 97.9% in experiment [13], 94.3% in experiment [14], 99% in experiment [15] and 102% in experiment [16].
As for `CCOC(=O)/C=C/c1ccc(C(=O)OCC)[nH]1`, the growth in experiment [1] is 75.4%; in [2], 62.9%; in experiment [3] it was 75.5%; in [4] it was 108%; in [5] it was 84.8%; in [6], 42.4%. Also, the growth is 22.6% in [7]; 74% in experiment [8]; 8.24% (active) in [9]; 34.9% in experiment [10]; 88.2% in [17]; -39.5% (active) in experiment [11]. Further, the growth was 19.2% in [12]; 25.7% in experiment [13]; 26.3% in [14]; 44.1% in experiment [15]; 26.6% in experiment [16].
Consider `Nc1cc(-c2nc3sccn3c2-c2ccnc(NCCCNS(=O)(=O)c3ccc(F)cc3)n2)ccc1F`, for which the growth was 23% in experiment [1]; 46.5% in experiment [2]; 61% in experiment [3]; 55.2% in [4]; 73.6% in experiment [5]; 39.9% in [6]. The growth is 79.4% in experiment [7]; 77.4% in [8]; 47.7% in experiment [9]; 15.4% in experiment [10]; 52.2% in experiment [17]; 22.9% in experiment [11]. The growth in experiment [12] is 54.7%; in experiment [13], 37.4%; in [14], 36.8%; in experiment [15], 90.3%; in [16] it was 59.7%.
With `O=C(CCN1CCOCC1)Nc1ccc(Cn2nnc3c2C(=O)c2nnn(Cc4ccc(NC(=O)CCN5CCOCC5)cc4)c2C3=O)cc1`, the growth was 5.5% (active) in experiment [1]; 45.6% in [2]; 110% in [3]; -81.4% (active) in [4]; 95.4% in experiment [5]; -19.8% (active) in experiment [6]. For the same compound, the growth in [7] is -1.65% (active); in experiment [8], 44.9%; in experiment [9] it was 109%; in experiment [10], -3.09% (active); in experiment [17] it was 29.6%; in experiment [11] it was -76.2% (active). In addition, the growth in experiment [12] is 30.7%; in experiment [13], -56.3% (active); in [14], -15.6% (active); in [15] it was -7.48% (active); in [16], 43%.
Regarding `CC[C@H](Nc1cc(C)nc(N)n1)c1nc2cccc(NCc3ccc(C(=O)NO)cc3)c2c(=O)n1-c1ccccc1`, the growth was -17.9% (active) in [1]; 17.7% in experiment [2]; 32.3% in experiment [3]; 49.3% in [4]; 29.8% in experiment [5]; -4.45% (active) in experiment [6]. Also, the growth is 16.4% in [7]; 32.1% in experiment [8]; 90.6% in experiment [9]; 18.7% in experiment [10]; 49.1% in experiment [17]; -15% (active) in [11]. The growth in experiment [12] was -10.8% (active); in experiment [13] it was 24.7%; in experiment [14], -18.7% (active); in experiment [15] it was 19.9%; in [16] it was 13.1%.
On to `Nc1ccc(Nc2nccc(-c3ccc4ccccc4c3)n2)cc1`, for which the growth in [1] was 29.7%; in [2] it was 48.2%; in experiment [3], 69.1%; in experiment [4] it was 56.4%; in experiment [5], 60.7%; in experiment [6], 38.2%. In addition, the growth in experiment [7] was 46.9%; in [8], 43.1%; in [9] it was 18.4%; in experiment [10], 57.1%; in experiment [17], 57.7%; in [11], 8.53% (active). Moreover, the growth is 33.1% in experiment [12]; 19% in [13]; 26.2% in experiment [14]; 71.9% in [15]; 27.2% in experiment [16].
Take `CN(C)C(=O)c1cc2cnc(Nc3ccc(-c4csc5c(=O)cc(N6CCNCC6)oc45)cc3)nc2n1C1CCCC1`: the growth in experiment [1] was -22.9% (active); in [2], 20.7%; in experiment [3], 22.9%; in experiment [4], 29.7%; in experiment [5] it was 32.2%; in [6], 15.6%. For the same compound, the growth in experiment [7] was 20.6%; in [8], 11.4%; in experiment [9] it was 77.5%; in experiment [10] it was 52.1%; in experiment [17] it was 46.2%; in [11], 38.2%. For the same compound, the growth in [12] is 0.864% (active); in [13], 3.93% (active); in [14], 4.23% (active); in experiment [15], -0.6% (active); in experiment [16] it was 13.8%.

The values above are taken from PubChem BioAssay (NCI).
